Data on 8 compounds can be found in PubChem BioAssay (NCI).

Some test systems named below: SR leukemia; RPMI-8226 leukemia; OVCAR-8 ovarian; OVCAR-5 ovarian; OVCAR-4 ovarian; SK-OV-3 ovarian; IGROV1 ovarian; OVCAR-3 ovarian; HS 578T breast; NCI/ADR-RES ovarian; T-47D breast; BT-549 breast; MDA-MB-435 melanoma; SW-620 colon; MCF7 breast; HCT-116 colon; HCC-2998 colon; KM12 colon; MDA-MB-468 breast.
Common to all, as to assay: NCI-60 one-dose screen, 48 h (100 = growth as untreated, 0 = no growth, -100 = all killed)
Holding throughout (settings): 10 µM unless noted

Each structure is given as a SMILES string. About 83,000 compounds went through this panel and 20% of them were active in at least one assay; those are over-represented in the sample as a whole.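 Assay: single dose, 48 h. Readout: percent growth (0 = no net growth; negative = cell death). Active: <10.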 A number with no mark means an inactive call. Activity calls are given as the source filed them.

For the compound `O=C(COc1ccc(/C=C2/C(=O)Nc3ccc(Cl)cc32)cc1)Nc1ccc(Br)cc1`, the growth with SR leukemia was -35.7% (active); with RPMI-8226 leukemia, 14%; with OVCAR-8 ovarian, -44.4% (active); in the experiment with OVCAR-5 ovarian it was 3.15% (active); in the experiment with OVCAR-4 ovarian, -54% (active); in the experiment on SK-OV-3 ovarian, -57.8% (active). Moreover, the growth was -22.2% (active) in the experiment with IGROV1 ovarian; -64.8% (active) with OVCAR-3 ovarian; -14.2% (active) in the experiment with HS 578T breast; -34% (active) with NCI/ADR-RES ovarian; -22% (active) in the experiment on T-47D breast; -34.2% (active) in the experiment on BT-549 breast. Also, the growth in the experiment on MDA-MB-435 melanoma was -1.54% (active); in the experiment with SW-620 colon, 2.56% (active); in the experiment with MCF7 breast, -26.9% (active); in the experiment on HCT-116 colon, -64% (active); with HCC-2998 colon it was 41.6%; with KM12 colon, 2.45% (active). Also, the growth in the experiment with MDA-MB-468 breast is 38.4%.

`COc1ccc(-c2nc3ccc(-c4nnc(SCC(=O)Nc5ccc(/C(C)=N\O)cc5)o4)cc3[nH]2)cc1`: the growth in the experiment with SR leukemia was 47.9%; in the experiment on RPMI-8226 leukemia it was 36.5%; in the experiment with OVCAR-8 ovarian, 55.4%; in the experiment on OVCAR-5 ovarian it was 113%; in the experiment with OVCAR-4 ovarian it was 83.3%; with SK-OV-3 ovarian, 80.1%. In addition, the growth is 69.6% in the experiment with IGROV1 ovarian; 63.3% in the experiment on OVCAR-3 ovarian; 6.55% (active) with HS 578T breast; 108% with NCI/ADR-RES ovarian; 53.1% in the experiment on T-47D breast; -62.3% (active) with BT-549 breast. The growth with MDA-MB-435 melanoma is 14.5%; in the experiment on SW-620 colon, 96.2%; in the experiment on MCF7 breast, 37%; with HCT-116 colon, 70.5%; in the experiment on HCC-2998 colon, 126%; in the experiment with KM12 colon it was 37.6%. Further, the growth with MDA-MB-468 breast was 100%.

For the compound `CCOC(=O)/C(F)=C/C1CC1C1CCN(C(=O)OC(C)(C)C)CC1` (configuration not stated), the growth in the experiment on SR leukemia was 89.6%; in the experiment on RPMI-8226 leukemia it was 102%; with OVCAR-8 ovarian, 103%; with OVCAR-5 ovarian it was 111%; in the experiment with OVCAR-4 ovarian, 94.8%; in the experiment on SK-OV-3 ovarian, 110%. Besides, the growth in the experiment on IGROV1 ovarian was 106%; in the experiment with OVCAR-3 ovarian it was 111%; in the experiment on HS 578T breast, 110%; in the experiment on NCI/ADR-RES ovarian, 100%; in the experiment on T-47D breast, 74.6%; in the experiment with BT-549 breast it was 125%. In addition, the growth is 105% in the experiment on MDA-MB-435 melanoma; 101% with SW-620 colon; 83.9% with MCF7 breast; 99.1% with HCT-116 colon; 111% in the experiment on HCC-2998 colon; 102% in the experiment with KM12 colon. Moreover, the growth with MDA-MB-468 breast was 94.8%.

Turning to `CN1CCN(C(=O)CCN(C(=O)Oc2cc3c(c4ccccc24)[C@H](CCl)CN3C(=O)c2cc3cc(OCCCN4CCC4)ccc3[nH]2)[C@H]2CCSSC2)CC1`, the growth in the experiment with SR leukemia is -17.2% (active); in the experiment on RPMI-8226 leukemia, -39.8% (active); in the experiment on OVCAR-8 ovarian it was -64.4% (active); in the experiment on OVCAR-5 ovarian, -88.8% (active); in the experiment on OVCAR-4 ovarian, -30.2% (active); in the experiment on SK-OV-3 ovarian it was -12.4% (active). Besides, the growth in the experiment with IGROV1 ovarian was -51.5% (active); in the experiment on OVCAR-3 ovarian, -71.7% (active); with HS 578T breast, -9.25% (active); in the experiment on NCI/ADR-RES ovarian, -46.7% (active); in the experiment with T-47D breast, -40.9% (active); in the experiment with BT-549 breast it was -68.3% (active). In addition, the growth with MDA-MB-435 melanoma was -37.1% (active); in the experiment on SW-620 colon, -54.2% (active); in the experiment on MCF7 breast, -67.4% (active); in the experiment on HCT-116 colon, -42.7% (active); in the experiment on HCC-2998 colon it was -91.2% (active); in the experiment with KM12 colon it was -63.3% (active). Further, the growth with MDA-MB-468 breast was -82.9% (active).

On to `FC(F)(F)c1cc2c(Cl)ncnc2n1CCN1CCOCC1`, for which the growth is -50.8% (active) in the experiment with SR leukemia; 103% in the experiment with RPMI-8226 leukemia; 64.7% in the experiment with OVCAR-8 ovarian; 98.4% in the experiment on OVCAR-5 ovarian; 19.7% in the experiment with OVCAR-4 ovarian; 101% in the experiment on SK-OV-3 ovarian. Moreover, the growth with IGROV1 ovarian is -58.3% (active); in the experiment on OVCAR-3 ovarian, 38.5%; with HS 578T breast, 95.8%; in the experiment with NCI/ADR-RES ovarian it was 81.4%; in the experiment on T-47D breast, 96.2%; with BT-549 breast it was 60.6%. Also, the growth with MDA-MB-435 melanoma is 86.4%; in the experiment on SW-620 colon it was 59.9%; in the experiment on MCF7 breast it was 89%; in the experiment with HCT-116 colon, 31.7%; with HCC-2998 colon it was -26.6% (active); in the experiment on KM12 colon, 96.4%. For the same compound, the growth with MDA-MB-468 breast is 40.1%.

As to `Cn1cc(-c2cc(N)n3nc(-c4c[nH]c5ccc(F)cc45)cc3n2)c2cc(Br)cnc21`, the growth with SR leukemia is -23.5% (active); in the experiment with RPMI-8226 leukemia it was 19.2%; in the experiment with OVCAR-8 ovarian, 42.8%; with OVCAR-5 ovarian it was 74.2%; in the experiment with OVCAR-4 ovarian, 71.6%; in the experiment with SK-OV-3 ovarian, 104%. Moreover, the growth is 70.7% with IGROV1 ovarian; 109% in the experiment with OVCAR-3 ovarian; 86.4% with HS 578T breast; 56% with NCI/ADR-RES ovarian; 54.5% with T-47D breast; 92.6% in the experiment with BT-549 breast. The growth is 78.8% with MDA-MB-435 melanoma; 17.2% in the experiment on SW-620 colon; 47.1% in the experiment on MCF7 breast; -26.9% (active) in the experiment with HCT-116 colon; 13.8% in the experiment on HCC-2998 colon; 3.18% (active) in the experiment with KM12 colon. In the experiment on MDA-MB-468 breast, the growth is 20.7%.

Take `Cc1ccc(C(=O)Nc2cccc(C(=O)NC(=S)Nc3ccc(S(N)(=O)=O)cc3)c2)cc1`: the growth was 79.7% in the experiment with SR leukemia; 82.2% in the experiment on RPMI-8226 leukemia; 51.1% with OVCAR-8 ovarian; 91.5% in the experiment on OVCAR-5 ovarian; 31.6% with OVCAR-4 ovarian; 77% with SK-OV-3 ovarian. The growth with IGROV1 ovarian is 96.2%; in the experiment on OVCAR-3 ovarian, 78.8%; in the experiment on HS 578T breast, 63.8%; in the experiment on NCI/ADR-RES ovarian it was 84.8%; in the experiment on T-47D breast, 47.6%; in the experiment with BT-549 breast it was 51.4%. In addition, the growth was 72.5% with MDA-MB-435 melanoma; 116% in the experiment with SW-620 colon; 57.2% in the experiment on MCF7 breast; 71.6% in the experiment on HCT-116 colon; 95.8% in the experiment on HCC-2998 colon; 76.9% with KM12 colon. For the same compound, in the experiment on MDA-MB-468 breast, the growth is 58.7%.

For `CCc1ccccc1-c1nc(CN[C@@H]2C[C@@H]3C[C@H]([C@H]2C)C3(C)C)c(C)o1`, the growth is -15.6% (active) with SR leukemia; -13.9% (active) in the experiment with RPMI-8226 leukemia; -66.4% (active) in the experiment with OVCAR-8 ovarian; -87.4% (active) in the experiment on OVCAR-5 ovarian; -42.9% (active) with OVCAR-4 ovarian; -79.8% (active) in the experiment on SK-OV-3 ovarian. In addition, the growth with IGROV1 ovarian was -85% (active); in the experiment with OVCAR-3 ovarian, -61.6% (active); in the experiment on HS 578T breast, -43.4% (active); with NCI/ADR-RES ovarian it was -78.4% (active); with T-47D breast, -60.3% (active); with BT-549 breast it was -89.7% (active). In addition, the growth is -79.5% (active) with MDA-MB-435 melanoma; -43.5% (active) in the experiment with SW-620 colon; -84.4% (active) in the experiment with MCF7 breast; -82.4% (active) in the experiment on HCT-116 colon; -83.9% (active) with HCC-2998 colon; -87.4% (active) in the experiment with KM12 colon. Moreover, the growth with MDA-MB-468 breast was -83.4% (active).
